# Screening data from PubChem BioAssay.
# Vif-APOBEC3F blk: Vif-A3F binding inhibition. 390,000 compounds, 0.2% hits. Potency, µM (highest dose often 46.1 µM), without a hit: at the highest dose activity, negative = active. HeLa A3F-eYFP + Vif (tagged APOBEC3F with the HIV-1 protein that degrades it), YFP fluorescence increase; also: % of control where 0% means no effect; nearly all actives have a fitted effect of over 65% in size
#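 Fluorescence increase (Ex 488/Em 500-530) after overnight compound treatment at 37 deg C flags inhibition of Vif-driven A3F-eYFP loss in stable HeLa A3F-eYFP/Vif cells seeded overnight beforehand.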
# Vif-APOBEC3G blk: Vif-A3G binding inhibition | Q9HC16 | 410,000 compounds, 0.076% hits | Potency, µM (titrated, usually from 46.1 µM), for inactives: top-dose activity, negative = active, most hits filed as inhibitors | AID 602310 | HeLa A3G-eYFP + Vif (tagged APOBEC3G with the HIV-1 protein that degrades it), YFP fluorescence, overnight; also: % is scaled to controls: 0 for no effect and ±100 for the full control effect; nearly all actives have a fitted effect of over 60% in size
# Target sequence (Q9HC16 whole entry, looked up): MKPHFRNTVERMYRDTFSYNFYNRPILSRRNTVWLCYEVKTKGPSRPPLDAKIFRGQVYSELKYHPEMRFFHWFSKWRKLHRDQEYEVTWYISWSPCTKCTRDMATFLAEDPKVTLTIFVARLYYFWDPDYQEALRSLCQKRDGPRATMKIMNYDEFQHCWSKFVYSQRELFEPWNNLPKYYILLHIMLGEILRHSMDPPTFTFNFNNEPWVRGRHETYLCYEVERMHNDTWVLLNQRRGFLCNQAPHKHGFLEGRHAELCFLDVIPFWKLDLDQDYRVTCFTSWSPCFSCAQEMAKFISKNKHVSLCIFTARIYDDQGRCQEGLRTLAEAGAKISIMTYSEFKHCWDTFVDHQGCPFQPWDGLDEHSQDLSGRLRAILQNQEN
#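 HeLa cells stably expressing Vif and C-terminally eYFP-tagged A3G, seeded overnight at 37 deg C, then exposed to compound by pintool overnight at 37 deg C. Rise in yellow fluorescence (Ex 488/Em 500-530, Acumen) marks blocked Vif-driven A3G degradation.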
# Epigenetic reg: epigenetic control regulation, reporter derepression | Potency, µM (doses to about 53.9 µM), without a hit: at the top dose GFP activation, hits mostly activators | 280,000 compounds, 0.2% hits | murine LDR cells, GFP reporter derepression, 30 h; also: % of control where 0% means no effect; nearly all actives have a fitted effect of over 60% in size
#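 Murine LDR cells carrying a silenced, genomically integrated CMV-driven GFP reporter were exposed to compound for 30 hours at 37 C. After PBS washes, GFP-positive cells (20–120 um objects) were counted by laser-scanning microplate cytometry.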
# Glioma ERSR ind: induces the endoplasmic reticulum stress response in human glioma cells. U87-MG GRP78 promoter luciferase reporter, 16 h. Potency, µM, without a hit: at the highest dose activation, actives largely listed as activators. 420,000 compounds, 0.02% hits. AID 602332; also: series mostly up to about 76 µM; % of control where 0% means no effect; nearly all actives have a fitted effect of over 35% in size
#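 Stably transfected U87-MG human glioma cells carrying a GRP78-based luminescent sensor were seeded at 1000 cells/well, pin-dosed with compounds and incubated 16 h. Luciferase reagent was then added, and end-point luminescence was read after 10 min at room temperature.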
# Starred values were filed as active, the others as inactive; ? = inconclusive; . = no result shown. Compounds with a hit are over-represented: about 0.35% of the library has one in this group of screens. Calls follow the shape of the dose curve; as a rule, active = well fitted curve in the direction sought with a large enough effect; inconclusive = small, poorly fitted or top-dose-only effect, or another doubt; inactive = no such curve, though single readings can be large; an effect the other way counts as inactive or inconclusive. Potency is read from the fitted curve at half-maximal effect.
SMILES,Vif-APOBEC3F blk,Vif-APOBEC3G blk,Epigenetic reg,Glioma ERSR ind
COc1ccc(/C=C(/C#N)c2nc(-c3ccc(-c4ccccc4)cc3)cs2)cc1OC,?,-4.9%,10µM*,-2.6%
O=C(CSc1nc(-c2ccccc2)cs1)NCCCN1CCCC1=O,0.6%,4.7%,.,-3.7%
NC(=S)N/N=C/c1ccccc1OC(=O)/C=C/c1ccccc1,11.2µM*,-0.1%,.,1.7%
Cc1ccc2nc(/C(C#N)=C\c3ccc([N+](=O)[O-])o3)[nH]c2c1,?,6.31µM*,1µM*,?
COc1ccc(-c2nc3c4ccccc4ccn3c2Cc2ccsc2)cc1OC,.,8.91µM*,.,2.0%
Cn1cc(C2=C(c3ccc(Cl)cc3Cl)C(=O)NC2=O)c2ccccc21,?,?,14.1µM*,0.4%
CCC(C)NC(=O)CSc1nc2cc3c(cc2c(=O)n1Cc1ccc(C(=O)NCCc2ccc(OC)c(OC)c2)cc1)OCO3 (centres undefined),.,-3.6%,11.2µM*,-2.8%
CCOC(=O)c1cc2c(=O)n3ccccc3nc2n(CC2CCCO2)c1=NC(=O)c1ccc(F)cc1 (centres undefined),-2.9%,0.8%,2.7%,-3.0%
CCOC(=O)CC1C(=O)NCCN1c1nc2c(C)cccn2c(=O)c1/C=C1\SC(=S)N(CC(C)C)C1=O (centres undefined),.,.,7.94µM*,.
O=C(O)Cn1ccc2cc(S(=O)(=O)N3CCCCC3)ccc21,0.2%,0.1%,.,-6.2%
CCOc1ccc(N2C(=O)S/C(=C\c3cccn3C)C2=O)cc1,?,-12.7%,-0.8%,-1.8%
CC(Oc1ccc2ccc(=O)oc2c1)C(=O)c1ccccc1 (centres undefined),-5.0%,0.9%,-1.3%,1.5%
COc1ccc(/C=C(\C#N)c2nc(-c3cc4c(ccc5ccccc54)oc3=O)cs2)cc1O,-12.4%,-2.7%,12.6µM*,-1.2%
COc1ccc(C2CC(c3ccccc3)=NN2c2ccc(/C=N/NC(=O)c3ccncc3)cc2)cc1 (centres undefined),-2.2%,-13.8%,6.0%,9.6%
COc1ccc(CNC(=O)Cc2c(C)c3c(cc(C)c4c(C)c(C)oc43)oc2=O)cc1OC,0.5%,1.1%,-2.0%,-0.8%
COc1ccc(-n2c(=O)c(CCc3ccccc3)nc3cnc(N4CCNCC4)nc32)cc1,.,.,.,0.0%
CCn1c(C)cs/c1=N\S(=O)(=O)c1ccccc1,-5.4%,0.6%,.,-5.6%
COc1ccc2nc3ccccc3nc2c1NC(=O)c1ccc(Cl)cc1,11.2µM*,-11.3%,?,-3.0%
CCOn1c(=O)c(C)[n+]([O-])c2ccccc21,?,?,20µM*,3.3%
Cc1ccc2nc(/C(C#N)=C\c3cc(C)n(-c4cccc([N+](=O)[O-])c4)c3C)[nH]c2c1,-4.0%,0.0%,2.2%,-0.1%
NC(=S)N/N=C\c1ccccc1OCc1ccccc1,7.8%,-17.1%,-0.6%,-1.0%
O=C(O)c1cccc(-c2ccc(/C=N/Nc3ccc([N+](=O)[O-])cc3)o2)c1,22.4µM*,?,4.6%,7.0%
Cn1cccc1/C=C1\SC(=O)N(c2ccc(O)cc2)C1=O,25.1µM*,?,?,2.2%
N#Cc1cc2ccccc2nc1SCC(=O)Nc1ccccc1N1CCOCC1,25.1µM*,?,-0.9%,-3.6%
O=C(O)c1ccc(-c2ccc(/C=N/Nc3ccc([N+](=O)[O-])cc3)o2)cc1,?,10µM*,?,2.6%
SMILES,Vif-APOBEC3F blk,Vif-APOBEC3G blk,Epigenetic reg,Glioma ERSR ind
Cc1ccc2c(c1)ncc[n+]2CC(=O)c1ccc(Cl)cc1Cl,.,-8.1%,.,-0.6%
COc1cc2c(cc1OC)-c1nc3ccccc3c(=O)n1C(C)(C)C2,2.3%,-0.4%,-0.3%,-4.4%
Cc1c(C(=O)O)sc2nc(-c3cccs3)cc(C(F)(F)F)c12,-17.0%,1.4%,.,2.0%
Cc1ccc(/C=C(\C#N)c2nc(-c3cc4c(ccc5ccccc54)oc3=O)cs2)cc1,-10.6%,4.7%,1.6%,-1.5%
O=C(N/N=C/c1ccc(-c2ccc([N+](=O)[O-])cc2)o1)[C@H]1C[C@@H]1c1ccccc1,7.08µM*,-5.9%,?,-1.5%
Cc1c(N2C(=O)CSC2c2ccc(F)cc2)c(=O)n(-c2ccccc2)n1C (centres undefined),4.2%,-5.2%,0.1%,0.9%
CC1=C/C(=N\NC(=S)NCc2ccccc2)CC1,?,-0.6%,12.6µM*,3.5%
NS(=O)(=O)c1ccc(-c2ccc(/C=N/Nc3ccc(C(=O)O)cc3)o2)cc1,3.2%,-0.5%,-1.3%,-5.8%
CCOC(=O)/C(C#N)=N\Nc1cc(Cl)ccc1OC,10µM*,-4.8%,?,-3.7%
CC(=O)c1sc2nc(-c3cccs3)cc(C(F)(F)F)c2c1N,5.01µM*,?,15.8µM*,0.8%
